# In the supplement of paper PMC10681739:
# Target: RUNX1 (UniProt Q01196)
# Experiment: RUNX1 binding intensity (PBM fluorescence), RUNX1 alone (arbitrary fluorescence units); higher = stronger binding
# Details: RUNX1 concentration 2 nM; ETS1 concentration 0 nM
# Experimental: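 Cooperative gcPBM on 36-bp genomic probes with neighbouring ETS1 and RUNX1 sites. Recombinant human RUNX1 (2 nM) was incubated alone or with ETS1 (25 nM) and detected with anti-RUNX1 antibody plus Alexa488 secondary. Values are medians over 4 replicate spots; the RUNX1+ETS1 data were normalised to the RUNX1-only data. The probes sit in constant array flanks that are not printed.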
# 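Note: Full-length recombinant human RUNX1 bound to double-stranded 36-bp genomic probes on a high-density microarray, scored as Alexa488 fluorescence per spot via anti-RUNX1 antibody, median of four replicate spots.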
# RUNX1, sequence (Q01196 whole entry): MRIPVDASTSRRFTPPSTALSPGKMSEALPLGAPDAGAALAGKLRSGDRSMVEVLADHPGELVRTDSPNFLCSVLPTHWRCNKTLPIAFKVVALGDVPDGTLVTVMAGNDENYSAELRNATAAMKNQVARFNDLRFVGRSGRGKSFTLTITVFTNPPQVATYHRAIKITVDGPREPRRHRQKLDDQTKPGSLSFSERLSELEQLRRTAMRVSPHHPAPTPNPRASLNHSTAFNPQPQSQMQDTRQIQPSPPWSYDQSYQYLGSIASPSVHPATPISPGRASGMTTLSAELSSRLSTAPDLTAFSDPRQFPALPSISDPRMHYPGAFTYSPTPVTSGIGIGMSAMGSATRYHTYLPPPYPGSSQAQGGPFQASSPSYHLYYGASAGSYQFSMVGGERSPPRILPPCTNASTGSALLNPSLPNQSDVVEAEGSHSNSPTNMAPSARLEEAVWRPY
row,Sequence,RUNX1 binding intensity
1,CTGGGCGTGGGCTTCCTGCGGCTGAGTGGCAGCTTC,740
2,GACACAAGACAGTTTCCGTCAGTGGTTAAGCCCTAA,845
3,CTGTCATCTTCCTGACAGCACGCCCACAAAGGACCA,843
4,AAACTACACCTCAGAGGATGTGGTTCCTTCTCTCAT,854
5,GCCATGGCCACTTCCTGCTTGTAACCACAGCCCAGA,1210
6,CAGAAAGAGGAAATGATGCGAGTCCACACCGCAGGC,703
7,TAGCCGTACGGAAATGTTTGTGGTTCTCTGCATCTA,912
8,GCATTTACGGGCAGGAAATGAAACCACAGAGTACAA,1360
9,CCAACTTTTGAGGGATGTGGTTACGTTTTCTAGATC,1410
10,GGCAGCCGGCTTCCGGCTGTGGGTGGTGCGGGGGAC,676
11,GGGTCTCCAGGAAGCCACTCACCACAAACTTTGACA,1080
12,CTTCTGAGAGGAGGATGTGGTCAGATACCTACAAAT,854
13,CGGGACCTGTTTCCTTGGGAACCACAAGATAAGACC,709
14,AGGGAAGCAGGAAGTGACTGCGGGAGTGGAGCCGGC,677
15,ATGTCCCCAGGAGGATGTGGTGTGTCCACAGGAGGA,742
16,CTCAGCTCCGCGGAAGTTGCGGTAAGTGGAGCTTTG,2210
17,AGCTGTTTGGTCACAGGATGTGGTTATTAGAATAGG,894
18,GGGGACCGGAAAGGGAGGGGTGGGCCGCAGGCGCCG,766
19,ACAACTTCCTGTGGGATTTTTGGTGTCTGCGGCTCA,811
20,CCAACACAGGAAATAATTTGAAACCACAATCAGAAA,1290

row,Sequence,RUNX1 binding intensity
1,TCTGGATTTCCTGTGGGGCTCTCCCACAAGCAGTAC,721
2,CCACCATCTTTCCGGCTCCCTCGCGACCACCACGAC,1410
3,ACCCCAGGTACCGGAAGACCACAATTCCCAGGAGTC,1020
4,CCCCTCTCTCCCACTTCCTGTGGTCTCAGTCTTTGT,1500
5,GAAGCTACTCTGGTTTCCTGTGGTTTTCTGAGCACT,1260
6,CCATCCAGGAAGCTTATGGTGCGACCGCAGTGTGCC,908
7,TGAGCACTGAGCACTTCCTGTGGCTTCTGAAGCTCC,797
8,CGCCTGCCCCACTTCCGCCCGGACCCGCAGCCCCTA,1240
9,GCTCTTCACTTCCTGTGGCTCCCGCAGCGGCCGCCG,1090
10,ACCTTGCCTAGAGGAAGTGGTTTTTCGAATCTGAGT,739
11,TCATGCTGCTTCCTGCCCAACCCGCAGTTCCGATAA,1120
12,ACAGTCGCACCGGAAGCTGCCCGCGGTGTTGACACA,700
13,GACCAGGCGAGAGGATGTGGGTATGAGGGAGGAGCT,835
14,GATGCTCTAACAGGAAGTGGGTTAAGGAGCTGCACT,673
15,CAGAGCAGAGAGGAAGTGGTGGTGGCCACAGTCCCA,686
16,GGTCCCCCCGGTTCCGGCGCGGTTGAGGCCTTCGGT,758
17,TTTATCATGAATGCAGGATGTGGGCAGACTCACAGC,691
18,GACAGGAAGTGACCTCAATTTCCCCGGCCACAGAAA,809
19,AAGAAAAAGGGAGGATGTGGTTTAGCAAAAGCACTG,920
20,TGCGCGCCGGCTTCCGCTGCGGCCAGTCGGGCGGCG,647
